Assay outcomes from PubChem.
In the library only some 5.1% were active in any assay of this set; here they are far more common.
ROMK mod = human ROMK K+ channel modulation, primary screen; P48048; Tet-inducible ROMK, thallium flux fluorescence; actives lie on both sides; B-score at 10 µM; 2% of 130,000 active; AID 1918;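 active = signal ratio slope over the read window, or its plate-corrected B-score, at least 3 SD from the plate mean, either direction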;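 note: B-score of the F/F0 ratio slope over 7 to 12 s after thallium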
Cl transport mod = KCC2 (human) Cl- transport modulation | 2.2% of 190,000 active | B-score of Tl+ flux slope (higher = more flux/activation; lower = inhibition) at 10 µM | Q9H2X9 | KCC2 cells, thallium flux FluoZin-2 fluorescence;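 active = thallium flux slope and its plate-corrected score both differing from the plate sample mean at a set confidence after two filtering rounds, in either direction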;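 note: slope of fluorescence scaled to starting intensity during 10 to 20 s after thallium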
S1P3 antag = blocks the human S1P3 receptor; inhibition, % at 4.98 µM; CHO S1P3 NFAT-BLA reporter, FRET fluorescence, antagonist mode; 0.27% of 170,000 active;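 active = inhibition above the plate cutoff, the mean inhibition of test wells on that plate plus 3 SD, cut at about 28% in these data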;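 note: cells challenged with S1P at its EC80 of 0.8 µM; blue over green emission ratio from cleaved BLA substrate after 4 h stimulation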
RAM inhibit = blocks the yeast RAM network. S. cerevisiae dse1pr::URA3 reporter, 5-FOA growth OD615, 2 d; analog-sensitive cbk1-as2 kinase mutant strain. inhibition, % at 50 µM. 1.8% of 190,000 active. AID 868;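 active = inhibition above a set limit, 3 SD over mean compound inhibition, cut at about 8.4% in these data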;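 note: inhibition rescues growth on 5-FOA so higher OD means more RAM inhibition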
S1P4 antag = human S1P4 receptor antagonism; inhibition, % at 4.98 µM; 0.26% of 220,000 active; O95977; AID 1510; S1P4-expressing cells, antagonist mode, reporter read-out; in the data active = inhibition above about 29%
Target sequence (O95977 whole entry, looked up): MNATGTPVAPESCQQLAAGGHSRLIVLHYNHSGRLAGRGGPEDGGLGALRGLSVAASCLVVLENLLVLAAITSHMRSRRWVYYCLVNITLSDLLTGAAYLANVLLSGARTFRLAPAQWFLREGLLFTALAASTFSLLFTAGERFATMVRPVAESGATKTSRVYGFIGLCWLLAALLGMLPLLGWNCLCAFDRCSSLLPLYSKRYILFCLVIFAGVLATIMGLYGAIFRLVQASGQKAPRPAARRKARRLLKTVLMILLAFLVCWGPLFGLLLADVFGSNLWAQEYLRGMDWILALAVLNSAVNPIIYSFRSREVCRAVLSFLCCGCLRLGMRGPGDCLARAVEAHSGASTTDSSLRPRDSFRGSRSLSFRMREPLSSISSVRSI
S1P4 agonist = activates the human S1P4 receptor; O95977; S1P4-expressing cell line, agonist reporter assay; activation, % at 4.98 µM; 0.35% of 220,000 active; AID 1509; in the data active = activation above about 11%
Numbers stand for hits; i = inactive; nt = not tested or not shown; ! = repeats disagree.

SMILES	ROMK mod	Cl transport mod	S1P3 antag	RAM inhibit	S1P4 antag	S1P4 agonist
COP(=O)(OC)C(Nc1ccccn1)c1ccccc1 (stereo not drawn)	nt	i	i	i	i	i
O=CC(Br)P(=O)(N1CCOCC1)N1CCOCC1 (stereo not drawn)	i	i	i	nt	i	i
C#CCN(C)[C@H](C)Cc1ccccc1	nt	i	i	nt	i	i
CCOC(=O)C1(CCOc2ccccc2)CCN(Cc2ccc(C)s2)CC1	i	i	i	i	i	i
Cc1sc2ncn(CC(=O)NCCCC(=O)N3CCC4(CC3)OCCO4)c(=O)c2c1C	nt	i	nt	i	i	i
O=c1[nH]c(=S)[nH]c(O)c1N=Nc1ccc2c(c1)OCO2	i	i	i	10.0	i	i
CC/C(=C\C=C\[C@@H]1C=C[C@@H]2CCC[C@H]2[C@@H]1C(=O)c1ccc[nH]1)[C@@H]1O[C@@H]([C@@H](C)C(=O)O)CC[C@@H]1C	nt	3.4	nt	i	i	i
O=C(O)CCCc1ccc(N(CCCl)CCCl)cc1	nt	i	i	9.8	i	i
O=c1c2ccccc2nc(CSc2ncnc3nc[nH]c23)n1-c1ccccc1Cl	i	i	nt	10	i	i
Cc1cc2c(C(C)C)c(O)c(O)c(C=O)c2c(O)c1-c1c(C)cc2c(C(C)C)c(O)c(O)c(C=O)c2c1O	nt	-7.2!	i	i	32!	i
O=C(c1cc(F)ccc1F)C1CCCN(Cc2ccc3nonc3c2)C1 (stereo not drawn)	i	i	i	i	i	i
CCN1C(=O)C(=Cc2cc(C)n(C3CC3)c2C)C(=O)N(CC)C1=S	i	i	i	i	i	i
COc1cc(OC)c2c(c1)OCC1CON(C)C21 (stereo not drawn)	i	i	i	i	i	i
CCC(C)NC(=O)c1c(N)n(CC2CCCO2)c2nc3ccccc3nc12 (stereo not drawn)	i	i	i	9.1	i	i
Cn1c(O)c(C(=Nc2ccccc2)SCc2ccc(Cl)cc2)c(=O)n(C)c1=O	nt	i	i	nt	i	i
CNC(C(=O)c1ccccc1)C(OC(C)=O)c1cccc([N+](=O)[O-])c1 (stereo not drawn)	nt	i	i	nt	i	i
O=c1c2ccccc2[nH]c(=S)n1-c1cccnc1	nt	i	i	nt	i	i
O=C1NC(=O)C(=Cc2ccccc2Oc2ccc(F)cc2)C(=O)N1	3.3	i	i	i	i	i
CCN(CC)c1ccc(N=Cc2c(O)n(-c3ccc(Cl)cc3)c(=O)[nH]c2=O)cc1	i	i	nt	11	i	i
Cn1ncnc2c(=O)n(C)c(=O)nc1-2	nt	nt	105	nt	nt	nt
Cc1nc2cc(C(=O)N3CCC4(CC3)OCCO4)ccc2n1-c1ccc(Br)cc1	-2.4	nt	i	i	i	i
CCCCn1c(=O)c(C=Nc2ccc(Cl)cc2)c(O)n(Cc2ccco2)c1=O	i	i	i	8.5	i	i
O=C(c1ccco1)c1cn(Cc2ccccc2)c2ccccc12	i	i	nt	i	i	i
OC1CCCCC1N1CCC(c2ccccc2)CC1 (stereo not drawn)	nt	i	i	i	i	i
O=C1NC(=S)NC(=O)C1=Cc1cccc2cc3ccccc3cc12	nt	i	i	nt	i	i
SMILES	ROMK mod	Cl transport mod	S1P3 antag	RAM inhibit	S1P4 antag	S1P4 agonist
CCc1ccc(-n2c(O)c(/C=N/NC(=O)c3ccncc3)c(=O)[nH]c2=O)cc1	i	i	i	11	i	i
Cc1cccc(NP(=O)(Oc2ccccc2F)Oc2ccccc2F)c1C	i	i	i	8.7	i	i
CC(=O)NC(Cc1ccc(N(CCCl)CCCl)cc1)C(=O)O (stereo not drawn)	i	i	nt	i	i	i
O=P(Oc1ccccc1)(Oc1ccccc1)C(Nc1ccccc1)c1ccccc1 (stereo not drawn)	i	i	i	9.4	i	i
COc1ccc(CNC(=O)C(NC(C)=O)C(C)C)cc1OC (stereo not drawn)	i	i	i	i	i	i
CNS(=O)(=O)c1ccc(N=Cc2c(O)n(-c3cccc(C)c3)c(=O)[nH]c2=O)cc1	i	i	i	i	i	i
CC1CCN(C(=O)C(C)Cl)CC1 (stereo not drawn)	i	i	i	i	i	i
CN(C)C(=O)Oc1ccc(OCc2nc3ccccc3[nH]2)cc1	i	i	i	i	i	i
CCN(CCNc1ccc([N+](=O)[O-])c2cccnc12)S(=O)(=O)c1ccc(Cl)cc1	i	i	nt	9.5	i	i
O=C(NC1(C(F)(F)F)Oc2ccc(Cl)cc2O1)N1CCC2(CC1)OCCO2 (stereo not drawn)	i	i	nt	i	42	i
CNS(=O)(=O)c1ccc(N=Cc2c(O)n(-c3ccccc3)c(=O)[nH]c2=O)cc1	i	i	i	9.4	i	i
CC1=CC(=C2C(=O)NC(=S)NC2=O)C=C(C(F)(F)F)N1CCc1ccccc1	i	i	i	11	i	i
O=C1NC(=O)N(Cc2ccco2)C(=O)/C1=C/c1cccn1CCOc1ccccc1Cl	nt	i	i	8.7	i	i
Cc1ccc2c(c1)C1CN(C)CCC1N2C(=O)COc1ccc(S(=O)(=O)N2CCOCC2)cc1 (stereo not drawn)	nt	i	76	i	i	i
c1ccc(C2OCCN3CCCCC23)cc1 (stereo not drawn)	i	i	i	i	i	241
CCN1C(=O)C(=Cc2ccc(C)s2)C(=O)N(CC)C1=S	i	i	i	9.5	i	i
Cc1nn(Cc2ccccc2)c(Cl)c1C(=O)OC(C)C(=O)Nc1ccc(F)cc1Cl (stereo not drawn)	i	i	i	i	i	i
O=C1NC(=O)N(Cc2ccccc2)C(=O)/C1=C\c1ccco1	i	i	i	i	i	i
O=C(Nc1ccc(C(F)(F)F)cc1)c1cccn(Cc2ccc3c(c2)OC(F)(F)O3)c1=O	nt	nt	nt	10	i	i
CN1C(=O)C(=Cc2ccc(N3CCCCCC3)o2)C(=O)N(C)C1=S	nt	nt	nt	8.7	i	i
O=C(NC1(C(F)(F)F)Oc2ccccc2O1)N1CCC2(CC1)OCCO2	nt	i	nt	i	i	i
C/C(=N\N(C)c1ccccc1)c1c(O)[nH]c(=O)[nH]c1=O	nt	i	i	nt	i	i
Cn1nnc(CC[N+](C)(C)C)n1	nt	i	i	nt	i	i
C=CCn1c(O)c(C=NCCCn2ccnc2)c(=O)[nH]c1=O	nt	i	i	nt	i	i
Cc1ccc(C)c(NC(=S)NCCc2cnc[nH]2)c1	nt	i	i	nt	i	i
CCCCCCn1c(=O)c(C(=O)Nc2cnccn2)c(O)c2ccccc21	i	i	i	8.7	i	i
CC(C)CCNC(=O)c1cc(C(=O)c2cc(Br)ccc2O)cn(CCC(C)C)c1=O	i	i	i	9.2	i	i
